Shown is part of a subset that was picked to be rich in hits.
Methyltransferases: Primary Screen for Target Class Profiling of Small Molecule Inhibitors of Methyltransferases; hit rate 3.9% among 25,000; purified enzyme, MTase-Glo SAH luminescence; hits give low values; AID 1745853, 2022; calls only at 40 µM; call rule not given here
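Each enzyme was reacted with SAM and its substrate, with compounds tested once at 40 uM; SAH formed was read by MTase-Glo luminescence.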
* = called active by the depositor. On the % scale 0 is the no-effect control and ±100 the full control effect.

For CC1CCC(NC(=O)C2(C)Cn3c(nc4ccccc43)C(=O)N2Cc2cccc(Cl)c2)CC1 (stereo unspecified) the results were Methyltransferases inactive.
Screening O=C(CCCc1nnc2n3nc(-c4ccccc4)nc3c3ccccc3n12)N1CCC(N2CCCCC2)CC1 returned Methyltransferases active.
Screening CCCn1c(=O)c2ccc(Cl)cc2n2c(=O)n(CC(=O)c3ccc(F)cc3)nc12 returned Methyltransferases inactive.
For COC(=O)Cn1c(=O)oc2cc(S(=O)(=O)NCCc3sccc3C)ccc21 the results were Methyltransferases inactive.
Screening COc1ccc(-c2cc3n(n2)CC(C)(C(=O)NCc2ccccc2)N(c2cc(C)ccc2C)C3=O)cc1 (stereo unspecified) returned Methyltransferases inactive.
CCOC(=O)CNC(=O)N1Cc2c(sc3c2CCCC3)-n2cccc2C1c1ccc(C(C)C)cc1 (stereo unspecified) was read as Methyltransferases inactive.
COc1ccc(-c2cc3n(n2)CC(C)(C(=O)NC2CCCCC2)N(Cc2cccs2)C3=O)cc1 (stereo unspecified) was read as Methyltransferases inactive.
For Fc1cccc(-c2nnn3c2nc(NCCc2ccccc2)c2ccccc23)c1 the results were Methyltransferases active.
`O=S(=O)(NCCn1cnc2ccccc21)c1cccc(Cl)c1` gave Methyltransferases inactive.
O=C(c1ccnc(-c2ccncc2)c1)N1CCCC1 was read as Methyltransferases inactive.
COc1ccc(-c2cc3n(n2)CC(C)(C(=O)NCc2ccccc2OC)N(c2ccc(Cl)cc2)C3=O)cc1 (stereo unspecified) was read as Methyltransferases inactive.
`CCC(C)NC(=O)c1ccc2c(=O)n(C)c3nnc(SCC(=O)NCc4ccccc4)n3c2c1` (stereo unspecified) gave Methyltransferases inactive.
CCCn1c(=O)c2cc(Cl)ccc2n2c(=O)n(CC(=O)Nc3ccc4c(c3)OCO4)nc12 was read as Methyltransferases inactive.
Screening CCOC(=O)N1CCC(CN(Cc2ccc(Cl)cc2)Cc2ccc([N+](=O)[O-])s2)C1 (stereo unspecified) returned Methyltransferases active.
For Cc1ccc(Cn2c(=O)c3ccccc3n3c(CCC(=O)N4CC=C(c5ccccc5)CC4)nnc23)cc1 the results were Methyltransferases inactive.
COc1ccc(S(=O)(=O)N2CCCC(CN3CCOCC3)CC2)cc1 (stereo unspecified) was read as Methyltransferases inactive.
Screening COc1ccc(-c2cc3n(n2)CC(C)(C(=O)NCc2ccccc2OC)N(CCc2ccco2)C3=O)cc1 (stereo unspecified) returned Methyltransferases inactive.
`Cn1cc(-c2cnc(Nc3ccc(F)c(Cl)c3)c3c2CCO3)cn1` gave Methyltransferases inactive.
For Cc1ccc(NC(=O)N2CCn3cccc3C2C(C)C)c(Cl)c1 (stereo unspecified) the results were Methyltransferases inactive.
CCN(CC)CCCNC(=O)CCCc1nnc2n3nc(-c4ccccc4)nc3c3ccccc3n12 was read as Methyltransferases active.
`COc1ccc(-c2cc3n(n2)CC(C)(C(=O)NC2CCCCCC2)N(Cc2ccccc2)C3=O)cc1` (stereo unspecified) gave Methyltransferases inactive.
Screening CC(=O)NC1CCN(C(=O)c2coc(COc3cccc(C(F)(F)F)c3)n2)C1 (stereo unspecified) returned Methyltransferases inactive.
Cc1ccc(-c2nnn3c2nc(NCCC(C)C)c2ccccc23)cc1 was read as Methyltransferases inactive.
`O=C(c1ccccc1)c1c(O)cc(O)cc1O[C@@H]1O[C@H](CO)[C@@H](O)[C@H](O)[C@H]1O` gave Methyltransferases active.
Cc1cc2c(cc3n2CC(C)(C(=O)NC2CCCCCC2)N(CCCN2CCCCC2)C3=O)o1 (stereo unspecified) was read as Methyltransferases inactive.
For CCCN1C(=O)c2cc3sccc3n2CC1(C)C(=O)NC1CCCCCCC1 (stereo unspecified) the results were Methyltransferases inactive.
Screening CN1C(=O)c2cc(C(=O)NCCc3ccco3)nn2CC1(C)C(=O)NCc1ccccc1 (stereo unspecified) returned Methyltransferases inactive.
For CC(C)Cn1c(=O)c2ccc(C(=O)NC(C)C)cc2n2c(SCc3ccc(F)cc3)nnc12 the results were Methyltransferases inactive.
`CC1CCN(S(=O)(=O)c2ccc3c(ccn3CC(=O)N3CCc4ccccc4C3)c2)CC1` gave Methyltransferases inactive.
Screening O=C(O)c1cc([N+](=O)[O-])ccc1NCCCc1ccccc1 returned Methyltransferases inactive.
Screening Cc1ccc(CNC(=O)CCc2nnc3n(Cc4ccc(Cl)cc4)c(=O)c4ccccc4n23)cc1 returned Methyltransferases inactive.
COc1ccc(OC)c(NC(=O)c2sc(=S)n3c2[nH]c(=O)c2ccc(Cl)cc23)c1 was read as Methyltransferases active.
`Cn1cc(-c2ccncc2)cc1C(=O)N1CCN(c2ccc(F)cc2)CC1` gave Methyltransferases inactive.
For COC(=O)C1=COC(O[C@@H]2O[C@H](CO[C@@H]3O[C@H](COC(=O)/C=C\c4ccc(O)cc4)[C@@H](O)[C@H](O)[C@H]3O)[C@@H](O)[C@H](O)[C@H]2O)C2C(CO)=CCC12 (stereo partly specified) the results were Methyltransferases inactive.
`COc1cc2c(Oc3ccc(-c4cnc(Nc5ccc(F)cc5)n(C)c4=O)cc3F)ccnc2cc1OCCCN1CCOCC1` gave Methyltransferases inactive.
For CN1C(=O)c2cc(C(=O)NCCN3CCCC3)nn2CC1(C)C(=O)NC1CCCCC1 (stereo unspecified) the results were Methyltransferases inactive.
`CCCCNc1ncc(C(=O)NCc2ccc(-n3ccnc3)cc2)c(NC2CCC(O)CC2)n1` (stereo unspecified) gave Methyltransferases active.
Cn1c(=O)c2ccc(C(=O)NC3CCCCC3)cc2n2c(=O)n(Cc3c(F)cccc3Cl)nc12 was read as Methyltransferases inactive.
CCCn1c(=O)c2cc(F)ccc2n2c(SCC(=O)Nc3cccc(Cl)c3)nnc12 was read as Methyltransferases inactive.
CNS(=O)(=O)CCc1ccc2[nH]cc(C3CCN(C)CC3)c2c1 was read as Methyltransferases inactive.
Screening COc1ccc(OC)c(S(=O)(=O)N2CC[C@@H]3COCCN(C)[C@@H]3C2)c1 returned Methyltransferases inactive.
Screening CCCCOc1ccccc1-c1cc2n(n1)CC(C)(C(=O)NC1CCCCC1)N(CC)C2=O (stereo unspecified) returned Methyltransferases inactive.
Screening CNC(=O)[C@@H]1C[C@H](n2cc(CNS(=O)(=O)c3cc(C)ccc3F)nn2)CN1 returned Methyltransferases inactive.
C=C1C(=O)O[C@@H]2C3=C(C)CCC[C@]3(C)CC[C@@]12O was read as Methyltransferases active.
`CCC(C)NC(=O)c1ccc2c(=O)n(C(C)C)c3nn(CC(=O)c4ccc(Cl)cc4)c(=O)n3c2c1` (stereo unspecified) gave Methyltransferases inactive.
Screening CSc1cccc(NC(=O)N2CCn3cccc3C2C(C)C)c1 (stereo unspecified) returned Methyltransferases inactive.
For NS(=O)(=O)c1ccc(C(=O)NC(Cc2ccncc2)C2CC(O)C2)cc1 (stereo unspecified) the results were Methyltransferases inactive.
`CCCCNC(=O)c1ccc2c(=O)nc3c(-c4ccc(Cl)cc4)n[nH]n3c2c1` gave Methyltransferases inactive.
`CC(=O)Nc1ccc(Nc2nc3c(S(=O)(=O)c4ccc(Cl)cc4)nnn3c3ccccc23)cc1` gave Methyltransferases inactive.

High-throughput results as filed in PubChem.
